# The source made the active and inactive calls.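 The calls were made as follows, unless noted: active = inhibition of the reporter signal at or above 50%; inactive = inhibition below 50%.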
# How the values were obtained:
# [1] = inhibitors of TNFa-induced NFkB p65 translocation, primary screen, imaging, HUVEC, MLSMR starter and 10KST1 sets (AID 438;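 active = inhibition above 20% together with a positive visual image hit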;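 also: compound added about 3h40 before a 20 min TNFalpha stimulation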;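 as to inhibition: signal is the nuclear over cytoplasmic p65 intensity ratio per well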); conditions: HUVEC TNFa-induced p65 nuclear translocation; cell count: measured here: nuclei count (cytotoxicity indicator), at 2.08 µM; inhibition: at 2 µM, stronger effect = higher value, 0% TNFa-plus-vehicle, 100% no-TNFa wells
# [2] = inhibitors of mutant huntingtin aggregation, primary screen, imaging, exon1htt(103Q)mCFP cells, high-content imaging (AID 483;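 active = visual image review flags a hit and inhibition of aggregation exceeds 20%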;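 also: compound exposure lasted 3 days before fixation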;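 as to nuclei count: percent of the per-plate median nuclei count of sample wells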); conditions: exon1htt(103Q)mCFP cell line, aggregate imaging, at 2 µM; inhibition of aggregation: stronger effect = higher value; nuclei count: measured here: cell count, toxicity
# [3] = inhibitors of E-selectin induction by TNFa, primary screen, imaging, HUVEC, immunofluorescence, MLSMR starter and 10KST1 sets (AID 487;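 active = visually confirmed hit in the image check and inhibition above 20%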;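 as to inhibition: signal is fraction of cell area covered by stained E-selectin grains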;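 as to nuclei count: 100% = median nuclei count of all wells on the same plate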); conditions: HUVEC TNFalpha-induced E-selectin immunofluorescence imaging, at 2 µM; inhibition: stronger effect = higher value; nuclei count: measured here: cell number, toxicity
# [4] = target: Voltage-gated potassium channel subunit beta-2 (Rattus norvegicus) (UniProt P62483); experiment: KvBeta enzyme negative modulators, primary screen, biochemical, NADPH fluorescence (AID 622;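 active = fluorescence slope higher than the sample average by over 3 SD, cut at about -0.22 in these data, passing the limit was not always enough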;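 also: slope of raw intensity against log time taken from 70 to 1610 s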); conditions: recombinant KvBeta, 4-cyanobenzaldehyde reduction, at 10 µM, stronger effect = higher value
# Sequence of Voltage-gated potassium channel subunit beta-2 (Rattus norvegicus) (P62483 whole entry, looked up): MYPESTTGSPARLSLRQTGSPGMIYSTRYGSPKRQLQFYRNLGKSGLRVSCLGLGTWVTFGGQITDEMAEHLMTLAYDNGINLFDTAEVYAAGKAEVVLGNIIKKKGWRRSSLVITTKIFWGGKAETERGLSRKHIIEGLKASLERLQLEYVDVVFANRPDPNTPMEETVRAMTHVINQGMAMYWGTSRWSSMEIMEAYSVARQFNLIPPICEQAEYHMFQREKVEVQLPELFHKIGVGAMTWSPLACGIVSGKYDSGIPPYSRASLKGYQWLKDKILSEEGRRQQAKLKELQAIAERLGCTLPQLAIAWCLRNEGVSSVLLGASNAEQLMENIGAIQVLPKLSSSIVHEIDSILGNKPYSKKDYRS
# [5] = target: Voltage-gated potassium channel subunit beta-2 (Rattus norvegicus) (UniProt P62483); experiment: KvBeta positive modulators, primary screen, biochemical, NADPH fluorescence (AID 623;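 active = NADPH fluorescence slope more negative than the mean of all samples by about 3 SD, 99.7% confidence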;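 also: fluorescence intensity change per second fitted from 20 to 320 s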); conditions: Recombinant KvBeta, NADPH fluorescence decrease slope, 10 min; at 10 µM; stronger effect = lower value
# [6] = target: Alpha-2C adrenergic receptor (Homo sapiens) (UniProt P18825); experiment: modulators of alpha2C/GIRK thallium flux, primary screen, cell-based, HEK293 alpha2C/GIRK1/2 (AID 624;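 active = fluorescence slope after compound addition differing from the mean of all screened samples at 99.7% confidence, in either direction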;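 also: slope of fluorescence ratio to pre-addition baseline per second over 15 to 24 s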); conditions: thallium flux BTC fluorescence, at 10 µM, actives lie on both sides
# Sequence of Alpha-2C adrenergic receptor (Homo sapiens) (P18825 whole entry, looked up): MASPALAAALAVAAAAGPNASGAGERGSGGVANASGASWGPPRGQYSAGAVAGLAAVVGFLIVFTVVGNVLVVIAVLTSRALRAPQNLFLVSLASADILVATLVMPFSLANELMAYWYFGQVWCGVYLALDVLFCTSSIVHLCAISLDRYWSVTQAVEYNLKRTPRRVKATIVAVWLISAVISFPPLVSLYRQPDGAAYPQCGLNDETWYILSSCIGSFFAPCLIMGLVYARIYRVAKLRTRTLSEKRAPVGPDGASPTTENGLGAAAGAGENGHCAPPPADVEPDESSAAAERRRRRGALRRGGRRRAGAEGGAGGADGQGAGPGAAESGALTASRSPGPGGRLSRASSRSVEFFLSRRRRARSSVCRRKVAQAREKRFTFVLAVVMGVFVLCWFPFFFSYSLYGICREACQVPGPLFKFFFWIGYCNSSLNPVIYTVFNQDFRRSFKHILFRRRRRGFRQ
# [7] = inhibitors of Sendai virus-induced IRF3 signaling, primary screen, TLR/RLR signaling modifier project, cell-based, Sendai virus stimulus, luciferase, 10K MLSCN set (AID 602276;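 active = inhibition at or above 50% at 10 µM; inactive = inhibition below 50%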;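 also: firefly luciferase from ISG56 promoter only with Renilla not read in this screen; 0% = Sendai virus plus DMSO and 100% = medium plus DMSO without virus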); conditions: HEK293 RL24 IRF3 luciferase reporter, at 10 µM, stronger effect = higher value
# [8] = inhibitors of poly I:C-induced TLR3 signaling, primary screen, cell-based, poly I:C stimulus, luciferase, 10K MLSCN set (AID 602277); conditions: HEK293-TLR3 RL24 IRF3 luciferase reporter, at 10 µM, stronger effect = higher value
SMILES,cell count [1],inhibition [1],inhibition of aggregation [2],nuclei count [2] [%],inhibition [3],nuclei count [3] [%],fluorescence slope [4],NADPH fluorescence slope [5],slope [6],inhibition [7],inhibition [8]
CCOc1ccc(-c2nc(N)ncc2-c2ccccc2)c(O)c1,399,2% (inactive),-4.3% (inactive),114,-32.6% (inactive),67.7,-0.581 (inactive),-3.6e-05 (inactive),0.00545 (inactive),-1.82% (inactive),-1.28% (inactive)
CCSCCNC(=O)c1cc(-n2cnnc2)ccc1Cl,685,1.3% (inactive),-2.3% (inactive),97.1,24.9% (inactive),89.9,-0.633 (inactive),-9.8e-06 (inactive),0.0037 (inactive),16.3% (inactive),20.3% (inactive)
Cc1cc(C(F)(F)F)nc(NCc2cccnc2)n1,597,-31.3% (inactive),-19.1% (inactive),97.7,-79.3% (inactive),120,-0.529 (inactive),1.9e-05 (inactive),0.00686 (inactive),-7.81% (inactive),-18.3% (inactive)
CCOC(=O)Cn1c(=N)n(CCOc2cccc(C)c2)c2ccccc21,426,-18.5% (inactive),19.9% (inactive),108,-112% (inactive),224,-0.322 (inactive),2e-05 (inactive),0.00636 (inactive),11.4% (inactive),19.4% (inactive)
O=C(Nc1ccc2c(c1)OCCO2)c1ccco1,337,-3.5% (inactive),-13.9% (inactive),118,6.1% (inactive),102,-0.488 (inactive),-3.7e-05 (inactive),0.00709 (inactive),-48.4% (inactive),-81.4% (inactive)
CCOc1ccccc1OCCCCN1CCCC1,608,10.2% (inactive),15.7% (inactive),100,-99% (inactive),122,-0.47 (inactive),-5.2e-06 (inactive),0.00972 (active),7.96% (inactive),35.8% (inactive)
CS(=O)(=O)N(CC(=O)N1CCc2ccccc2C1)c1ccc2c(c1)OCO2,262,1.6% (inactive),17% (inactive),97.2,14.1% (inactive),77.8,-0.481 (inactive),-5.5e-05 (inactive),0.00584 (inactive),11% (inactive),23.8% (inactive)

# Source: PubChem BioAssay
